High-throughput results from PubChem BioAssay.
Compounds with a hit are over-represented: about 7.9% of the library has one in this group of screens.
HT1080NT lethal: kills 2HG-producing HT-1080-NT fibrosarcoma cells; HT-1080-NT fibrosarcoma viability, CellTiter-Glo ATP luminescence, 48 h; Potency, µM (doses to about 46.1 µM), for the others: at the top dose activity, negative = less viability, actives largely listed as cytotoxic; 360,000 tested, 1.6% active; AID 686970;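 also: NT is the 2HG producing partner of a matched IDH1 knockdown line; 0% = DMSO-treated cells and -100% = media-only wells without cells; nearly all actives have a fitted effect of over 55% in size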
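Compounds were tested in concentration-response format on HT-1080-NT cells for 48 hours at 37 degrees C. Cell viability came from CellTiter-Glo luminescence; curves were classified by r2, response magnitude and activity.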
SW480 rereplic: inducers of DNA re-replication in SW480 colon cancer cells; SW480 DNA re-replication, Hoechst DNA content imaging, 48 h; Potency, µM (series often up to 46.1 µM), for inactives: at the top dose re-replication activation, most hits filed as activators; 340,000 tested, 1.8% active; AID 624297; also: % of control where 0% means no effect; nearly all actives have a fitted effect of over 55% in size
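Treated cells incubate 48 hr (37 C, 5% CO2), are stained 40 min with Hoechst, and nuclear fluorescence is enumerated; a rise in nuclei with high DNA signal marks re-replication.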
MCF10A rereplic: induces DNA re-replication in MCF 10a normal breast cells | 350,000 tested, 2.9% active | Potency, µM (series often up to 46.1 µM), for the others: at the highest dose activity, positive = re-replication, most hits filed as activators | MCF 10A DNA re-replication, Hoechst nuclear intensity, 48 h; also: % of control where 0% means no effect; nearly all actives have a fitted effect of over 50% in size
HT1080 IDH1KD tx: HT-1080 IDH1 knockdown cell toxicity (counter line) | AID 686971 | Potency, µM (series often up to 46.1 µM), for the others: top-dose activity, negative = toxicity, usual class: cytotoxic | HT-1080 IDH1 knockdown viability, ATP luminescence, 48 h | 360,000 tested, 2% active;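 also: 0% = DMSO wells and -100% = cell-free medium wells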
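Luminescent ATP read-out (CellTiter-Glo, 10 min at room temperature) after 48 h compound exposure at 37 °C gave viability of IDH1-knockdown HT-1080 cells. Activity was normalised to DMSO and cell-free wells, then fitted as concentration-response curves.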
KB-3-1 tox: KB-3-1 parental cell cytotoxicity | Potency, µM (top dose mostly 46.1 µM), usual class: cytotoxic | KB-3-1 viability, CellTiter-Glo ATP luminescence, 72 h | AID 1347075 | 400,000 tested, 1.4% active; also: % is scaled to controls: 0 for no effect and ±100 for the full control effect; nearly all actives have a fitted effect of over 60% in size
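Parental KB-3-1 viability, qHTS format: 72 h compound exposure, 37 °C; CellTiter-Glo; media-only wells and DMSO plates as controls; concentration-effect fits on corrected data.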
KB-V1 cytotox: kills drug-selected multidrug resistant KB-V1 cells; KB-V1 MDR cells viability, CellTiter-Glo, 72 h; Potency, µM (top dose mostly 46.1 µM), hits mostly cytotoxic; 400,000 tested, 3.4% active; AID 1347076; also: % is scaled to controls: 0 for no effect and ±100 for the full control effect; nearly all actives have a fitted effect of over 60% in size
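KB-V1, DMEM (no phenol red) + 10% FBS; cpd pin-transferred, titration series; 72 h, 37 degrees C; CellTiter-Glo, luminescence. Data normalized, curve-fit.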
Active calls of the source: *; i = inactive; ? = inconclusive; · = not tested or not shown; [ ] = dose if it differs, or a comment. Calls follow the shape of the dose curve; as a rule, active = well fitted curve in the direction sought with a large enough effect; inconclusive = small, poorly fitted or top-dose-only effect, or another doubt; inactive = no such curve, though single readings can be large; an effect the other way counts as inactive or inconclusive. Potency is read from the fitted curve at half-maximal effect.

SMILES	HT1080NT lethal	SW480 rereplic	MCF10A rereplic	HT1080 IDH1KD tx	KB-3-1 tox	KB-V1 cytotox
CC(C)Cn1c([N+](=O)[O-])nc2c1c(=O)[nH]c(=O)n2C	13µM*	?	11.6µM*	16.4µM*	?	?
COc1ccc(N2CCN(C(=O)COc3ccccc3C#N)CC2)cc1	·	·	·	·	i	i
CSCC[C@H](NC(=O)c1ccc(Cl)c([N+](=O)[O-])c1)c1nc2ccccc2[nH]1	?	12.6%	?	?	?	?
COc1ccc(OC)c(Nc2nc(N)nc(CCl)n2)c1	?	2.59µM*	29.1µM*	16.4µM*	i	?
Cc1ccc(S(=O)(=O)N(C)c2ccc(C(=O)NCC(c3ccco3)N(C)C)cc2)cc1 (stereo not given)	3.1%[9.24 µM]	-1.4%	9.2µM*	6.8%	i	i
OC(CN1CCCC1)c1ccccc1 (stereo not given)	·	·	·	·	i	i
COc1cccc(-c2onc3ccc(C4(C)OCCO4)cc23)c1	0.0%	15.6%	18.4µM*	-3.8%	i	i
CCC(C)NCCOCCOc1ccc(C)cc1Br (stereo not given)	?	16.8%	-0.9%	?	i	i
O=C(Nc1c(C(=O)c2ccc(F)cc2)oc2ccccc12)c1cc(-c2ccccc2)on1	·	·	·	·	i	i
CC1=C(C(N)=O)C(c2cccc(C)c2)n2nc(-c3cccc(C)c3)nc2N1 (stereo not given)	·	·	·	·	i	i
Cc1ccc(S(=O)(=O)Nc2cc(-c3nn(C)c(=O)c4ccccc34)ccc2N2CCOCC2)cc1	?	16.4µM*	?	10µM*	i	i
CCNC(=O)NC(=O)CSc1nc2ccccc2n1CC(C)C	5.3%	-3.4%	5.1%	7.9%	i	2.91µM*
CCCc1c(-c2ccccc2)ncn1Cc1ccccc1OC	-27.4%	·	·	?	?	18.4µM*
COCCCNC(=O)N1[C@H](c2cccs2)[C@@H](C)C(=O)[C@@H](C)[C@@H]1c1cccs1	·	·	·	·	i	i
COc1ccc(C(C)=O)cc1Cn1c(C)c(C(=O)NCc2cccc(Cl)c2)sc1=O	-24.6%	·	·	-1.6%	i	?
CCCCc1ccc(NC(=O)N2CCN(c3cc(C)nc4ccccc34)CC2)c(C)c1	?	20.6µM*	17.2%	-27.7%	?	?
N#CC1=C(Nc2ccccc2)SC=C(c2ccc(Cl)c(Cl)c2)N=C1N1CCOCC1	-19.0%	-0.4%	16.4µM*	-12.4%	i	i
CC(=O)Nc1ccc(NC(=O)C2CCC(N3C(=O)C4C5C=CC(C6CC56)C4C3=O)CC2)cc1 (stereo not given)	-1.0%	2.3%	23.1µM*	-2.2%	i	i
COCCNC(=O)c1cc(-c2ccccc2C)nn1CC1CC(c2cccnc2)=NO1 (stereo not given)	0.0%	-3.2%	17.6%	10.1%	i	i
CCOc1ccccc1NC(=O)CSc1nc2nc(-c3cccs3)cc(C(F)(F)F)c2c(=O)[nH]1	?	-4.4%	16.4µM*	?	i	i
CN(C)C(=O)CCc1ccc2c3c([nH]c2c1)[C@]1(CCc2ccccc2)[C@@H](C(=O)N2CCCCC2)C[C@H](CC(=O)NC(C)(C)C)C(=O)N1CC3	0.5%	?	-11.5%	-0.9%	i	i
O=C(NCC1COc2ccccc2O1)c1cccc(S(=O)(=O)N2CCN(c3ccccc3)CC2)c1 (stereo not given)	-10.2%	8.9%	?	-18.9%	i	i
COc1ccc2[nH]c(C)c(C(=O)CNc3nccs3)c2c1	·	·	·	·	i	i
O=C(Oc1c(Cl)cc(Cl)c2cccnc12)c1cccc([N+](=O)[O-])c1	?	?	10.3µM*	?	14.6µM*	i
Brc1ccc([C@H]2C=C[C@H]3CCCN4CC[C@H]2[C@@H]3[C@]42CO2)cc1	-11.9%	·	·	-23.4%	?	i
SMILES	HT1080NT lethal	SW480 rereplic	MCF10A rereplic	HT1080 IDH1KD tx	KB-3-1 tox	KB-V1 cytotox
Cc1oc(-c2ccccc2F)nc1CS(=O)(=O)CC(=O)N1CCCCCC1	-3.5%	0.1%	-2.6%	-1.2%	i	i
CCOC(=O)C1C(=O)C(C(C)=O)C(=O)CC1CC(C)SCC (stereo not given)	3.2%	-13.4%	-5.7%	19.7%	i	20.6µM*
Cc1nc(-c2ccccc2)sc1-c1n[nH]c(=S)n1C	11.6%	23.1µM*	15.1%	1.5%	i	?
Cc1ccc(S(=O)(=O)N/N=C\c2ccc3c(c2)OCO3)c(C)c1	21.9%	5.3%	0.1%	5.4%	i	i
O=C(Nc1ccc(Cl)c(Cl)c1)Nc1ccc(N2CCCC2)c(S(=O)(=O)Nc2ccccc2Cl)c1	?	?	?	13µM*	5.17µM*	23.1µM*
O=C1CC(NS(=O)(=O)c2ccccc2F)CN1c1ccc2c(c1)OCCO2 (stereo not given)	-2.6%	-4.3%	12.2%	-0.4%	i	i
CN1CCN(CCC(=O)N2c3ccccc3Sc3ccc(C(F)(F)F)cc32)CC1	-15.0%	9.0%	9.8%	-2.5%	i	?
Cc1nc2ncnn2c(Nc2ccc3c(c2)OCO3)c1Cc1ccccc1	4.8%	17.1%	21.0%	-23.0%	?	16.4µM*
O=C(COC(=O)c1cc(S(=O)(=O)N2CCCCC2)ccc1N1CCOCC1)NCCc1ccc(F)cc1	-2.4%	1.8%	2.3%	2.2%	i	i
CCCC(=O)N(Cc1cc(=O)[nH]c2ccccc12)c1ccc(OC)cc1	-1.7%	-5.7%	6.1%	-13.0%	i	i
COc1ccc([C@H]2C[C@@H](n3cc(-c4ccc(F)cc4)nn3)[C@H](O)CN2CC2CCCCC2)cc1	3.3%	·	·	2.0%	?	20.6µM*
CCOc1c(Cl)cc(CNc2ccc(N3CCCC3)cc2)cc1OC	?	10.3µM*	?	9.2µM*	?	i
COC(=O)c1ccc(Cn2c(C)c(C(=O)NCc3ccc([N+](=O)[O-])cc3)sc2=O)o1	-0.1%	·	·	-22.5%	i	?
Cn1c(=O)c2cc(S(=O)(=O)Nc3cc(C(=O)O)cc(C(=O)O)c3)ccc2n(C)c1=O	7.4%	-133.1%	-6.1%	4.8%	i	i
COc1cc2c(c(OC)c1OC)-c1ccc(NC(=O)c3ccccc3)c(=O)cc1[C@@H](NC(C)=O)CC2	0.1%	2.5%	-39.8%	0.0%	i	i
CSCCC(NC(=O)COc1ccccc1)C(=O)OCC(=O)c1ccccc1 (stereo not given)	3.1%	-12.5%	-14.6%	8.8%	i	i
